Screening results (PubChem BioAssay)
The full list was thinned out, with hits kept by preference.
RXFP1 antagonist = qHTS Assay for Antagonists of the Relaxin Receptor RXFP1; activity change, negative = inhibition, % at 57.5 µM; Relaxin receptor 1 (Homo sapiens), Q9HBX9; HEK293-RXFP1, relaxin-stimulated cAMP HTRF, 30 min; active compounds read low; AID 1259400, 2018; hit rate 0.59% among 350,000;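 active means activity change of -60% or lower, but not beyond a set lower limit; inconclusive means change between -60% and -40%, or beyond the set limit; inactive means change above -40%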
NPSR antag = qHTS Assay for Antagonists of the Neuropeptide S Receptor: cAMP Signal Transduction; CHO-NPSR cells, cAMP TR-FRET, antagonist mode; Potency, µM (doses to about 38.3 µM), hits mostly inhibitors; hit rate 1% among 220,000; further: nearly all actives have a fitted effect of over 50% in size
TSHR antagonist = Antagonists of the Thyroid Stimulating Hormone Receptor: HTS campaign; Thyrotropin receptor (Homo sapiens), P16473; TSHR-expressing cells, TSH-stimulated cAMP HTRF, 2 h; active compounds read low; activity change, negative = inhibition, % at 11.5 µM; hit rate 0.2% among 330,000;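 active means activity change below a set negative limit, meaning inhibition stronger than a set level, cut at about -70% in these data; inconclusive means activity change between two set negative limits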
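TSHR-expressing cells were treated with compounds, then stimulated with TSH at EC80 (4nM final) for 2 hours at 37 deg C. Cellular cAMP was measured by HTRF competition between lysate cAMP and cAMP-d2 for a cryptate-labelled anti-cAMP antibody.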
RXFP1 ag = qHTS Assay for Agonists of the Relaxin Receptor RXFP1; Relaxin receptor 1 (Homo sapiens), Q9HBX9; HEK293T-RXFP1 cAMP TR-FRET, 30 min; response scale: percent of porcine relaxin response, buffer zero; Potency, µM (top dose mostly 57.5 µM), most hits filed as activators; hit rate 0.3% among 370,000; AID 2676, 2010; further: nearly all actives have a fitted effect of over 60% in size
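cAMP rise read by TR-FRET after 30 min, 37C compound exposure (up to 58 uM) in RXFP1-transfected HEK293 cells with Ro 20174 present. EC50 from Hill-equation fits, with 29 nM porcine relaxin as 100% and buffer as basal.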
PTHR1 ag = qHTS for PTHR1 Agonists: Primary Screen. Parathyroid hormone/parathyroid hormone-related peptide receptor (Homo sapiens), Q03431. HEK293 GP2 PTHR1 cells, GloSensor cAMP luminescence, 1 h. Potency, µM (doses to about 115 µM), most hits filed as activators. hit rate 0.075% among 410,000; further: nearly all actives have a fitted effect of over 55% in size
Target sequence (Q03431 whole entry, looked up): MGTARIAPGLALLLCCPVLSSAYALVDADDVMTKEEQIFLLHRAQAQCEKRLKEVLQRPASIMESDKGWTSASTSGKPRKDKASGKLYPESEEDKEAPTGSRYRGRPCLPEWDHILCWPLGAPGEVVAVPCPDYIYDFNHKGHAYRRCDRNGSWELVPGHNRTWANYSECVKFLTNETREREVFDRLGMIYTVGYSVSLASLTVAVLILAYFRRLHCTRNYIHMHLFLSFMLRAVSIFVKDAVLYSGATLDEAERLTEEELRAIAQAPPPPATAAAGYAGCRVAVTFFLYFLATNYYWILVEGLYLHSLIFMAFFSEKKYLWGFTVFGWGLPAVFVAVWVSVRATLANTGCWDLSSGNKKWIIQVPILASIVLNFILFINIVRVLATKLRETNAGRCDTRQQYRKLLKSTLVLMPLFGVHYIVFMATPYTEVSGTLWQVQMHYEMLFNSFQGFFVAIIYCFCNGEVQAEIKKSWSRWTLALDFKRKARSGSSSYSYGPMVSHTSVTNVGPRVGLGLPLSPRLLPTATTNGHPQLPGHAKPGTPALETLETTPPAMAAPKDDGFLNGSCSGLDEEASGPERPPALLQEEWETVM
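HEK-293-derived GP2 cells expressing PTHR1 and a GloSensor cAMP reporter, 3,000/well, plated overnight, given luciferin plus IBMX (each 0.5 mM as added) for 1 h at 37 °C, then compound for 1 h at 37 °C. Luminescence was read after 15 min at room temperature.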
GLP1R cytotox = qHTS of GLP-1 Receptor Inverse Agonists: Cytotox Screen; HEK293 cAMP-luciferase reporter cells, luminescence, 24 h; AID 624418, 2012; Potency, µM (highest dose often 38.3 µM), most hits filed as inhibitors; hit rate 0.13% among 410,000;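 further: loss of luciferase light is scored as toxicity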
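Luminescence readout: signal drop marks cytotoxicity. Plated cells grew 12 h at 37 °C, 5% CO2, received 23 nL compound for 24 h, then got luciferase reagent, read after 12 min at RT.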
Of the large screens only hits and unclear results are named; the others gave an inactive call. Unless noted, the call rests on the fitted dose curve; in most records, active means well fitted curve in the direction sought with a large enough effect; inconclusive means small, poorly fitted or top-dose-only effect, or another doubt; inactive means no such curve, though single readings can be large; an effect the other way counts as inactive or inconclusive.

O=C(CCn1c(=S)[nH]c2cc3c(cc2c1=O)OCO3)NCc1ccccc1Cl	RXFP1 antagonist -70, RXFP1 ag inconclusive (no result: NPSR antag)
O=C(c1ccc(S(=O)(=O)N2CCCC2)cc1)N1CCC(CN2C(=O)c3cccc4cccc(c34)C2=O)CC1	NPSR antag 10µM, PTHR1 ag inconclusive
COc1ccc(NC(=O)CSc2ncc3c(n2)-c2cc(Cl)ccc2N(Cc2ccccc2F)S3(=O)=O)cc1	RXFP1 ag inconclusive (no result: RXFP1 antagonist, NPSR antag, TSHR antagonist)
O=C(CCn1c(=S)[nH]c2cc3c(cc2c1=O)OCO3)NCCc1ccccc1Cl	none (no result: NPSR antag, TSHR antagonist, RXFP1 ag)
O=C(NCc1n[nH]c(=S)n1-c1ccc(Cl)c(Cl)c1)c1ccc(S(=O)(=O)N2CCCCC2)cc1	RXFP1 antagonist -60 (no result: NPSR antag)
CCCn1nc([N+](=O)[O-])c(C(C#N)c2nc3ccccc3o2)c(Cl)c1=O (stereo not drawn)	NPSR antag inconclusive, TSHR antagonist -76, GLP1R cytotox inconclusive
COc1ccc(OC)c(NC(=O)c2cc(=O)c3c(C)cc(C)cc3o2)c1	none (no result: NPSR antag, TSHR antagonist)
CCCc1ccccc1OCCNS(=O)(=O)c1cc2c(cc1C)OCC(=O)N2	RXFP1 antagonist -62 (no result: NPSR antag)
Cc1ccc(-c2cc(C(=O)Nc3ccc(S(=O)(=O)Nc4cc(C)on4)cc3)c3ccccc3n2)c(C)c1	NPSR antag 10µM
O=C(CCn1c(=S)[nH]c2cc3c(cc2c1=O)OCO3)NCc1cccc(Cl)c1	RXFP1 antagonist inconclusive, RXFP1 ag inconclusive (no result: NPSR antag)
CCN1CCN(Cc2c(O)ccc3c(=O)c(Oc4ccccc4Cl)c(C(F)(F)F)oc23)CC1	RXFP1 ag 32µM (no result: RXFP1 antagonist, NPSR antag, TSHR antagonist)
O=C(CS(=O)c1ccc(C(F)(F)F)cc1[N+](=O)[O-])Oc1ccccc1 (stereo not drawn)	TSHR antagonist -71
CCOC(=O)c1cc([N+](=O)[O-])c([N+](=O)[O-])cc1NC(C)=O	NPSR antag 10µM, GLP1R cytotox inconclusive
Cc1cc(NS(=O)(=O)c2ccc(NC(=O)c3ccccc3C)cc2)no1	none (no result: NPSR antag)
COC(=O)C(Nc1ccccc1Cl)(c1cc(C)c(O)c(C)c1)C(F)(F)F (stereo not drawn)	RXFP1 antagonist -64, NPSR antag inconclusive, GLP1R cytotox inconclusive
Cn1nc([N+](=O)[O-])c(C(C#N)c2ccccn2)c(Cl)c1=O (stereo not drawn)	GLP1R cytotox inconclusive
CCCCCCOC(=O)C(C#N)c1nc2ccccc2nc1N1CCN(C)CC1 (stereo not drawn)	NPSR antag inconclusive, GLP1R cytotox inconclusive
CN1CCN(Cc2c(O)ccc3c(=O)c(Oc4ccccc4Cl)c(C(F)(F)F)oc23)CC1	none
CCCOC(C(=O)OC1CCN(C)CC1)(c1ccccc1)c1ccccc1	none (no result: NPSR antag, TSHR antagonist, RXFP1 ag, PTHR1 ag, GLP1R cytotox)
CCCCC(O)/C=C(C)/C=C/C=C/C(=O)N1CCCC1=O (stereo not drawn)	none (no result: NPSR antag, TSHR antagonist, RXFP1 ag, PTHR1 ag, GLP1R cytotox)
Cc1cc(N2CCC(C)CC2)nc(-n2nc(C)cc2C)n1	GLP1R cytotox 0.79µM
O=C(O)c1ccccc1NCCc1ccccc1	none (no result: NPSR antag, TSHR antagonist, RXFP1 ag, PTHR1 ag, GLP1R cytotox)
O=C(CCCn1c(=S)[nH]c2cc3c(cc2c1=O)OCO3)NCc1cccc(Cl)c1	RXFP1 antagonist -103, RXFP1 ag inconclusive (no result: NPSR antag)
Cc1cc(C)nc(NN2C(=O)/C(=C/c3ccc(O)cc3)SC2=S)n1	RXFP1 antagonist -116
NS(=O)(=O)c1cc2c(cc1Cl)CN(C1CCCCC1)C2=O	none (no result: NPSR antag, TSHR antagonist, RXFP1 ag, PTHR1 ag, GLP1R cytotox)
CCOC(=O)C(=Cc1ccc(Br)cc1)C(=O)OCC	RXFP1 antagonist -96, NPSR antag inconclusive, GLP1R cytotox inconclusive
Cc1c(C(=O)NCC(c2ccc(Cl)cc2)N2CCOCC2)oc2ccccc12 (stereo not drawn)	none (no result: NPSR antag, TSHR antagonist)
COc1cc(SSc2cc(OC)cc([N+](=O)[O-])c2N)c(N)c([N+](=O)[O-])c1	NPSR antag 3.2µM
Oc1ccc2ccccc2c1N=Nc1ccccn1	NPSR antag 7.9µM, GLP1R cytotox 2.5µM
O=C(Cc1ccccc1)Nc1cccc(N2C(=O)C=CC2=O)c1	RXFP1 antagonist -119, NPSR antag inconclusive, TSHR antagonist -71
CC(NC(=O)CSc1n[nH]c(N)n1)c1ccccc1 (stereo not drawn)	none (no result: NPSR antag)
COC(=O)c1ccc(Cl)cc1NC(=O)NCc1c(-n2cccc2)sc2c1CCCC2	none (no result: NPSR antag, TSHR antagonist)
COc1cccc(OC)c1OCc1cc(C2C3CCCC=C3C(C#N)=C(N)C2(C#N)C#N)c(C)cc1C (stereo not drawn)	NPSR antag 3.2µM
CCn1nc([N+](=O)[O-])c(C(C#N)c2nc3cc(C(F)(F)F)ccc3s2)c(Cl)c1=O (stereo not drawn)	RXFP1 antagonist inconclusive, NPSR antag inconclusive, TSHR antagonist -88, GLP1R cytotox 5µM
COc1ccccc1/C=C1\SC(=S)N(Nc2nc(C)cc(C)n2)C1=O	none
CN(Cc1ccccc1F)C(=O)CN1C(=O)NC2(CCc3ccccc32)C1=O (stereo not drawn)	none (no result: NPSR antag)
CCOC(=O)C(NC(=O)c1ccccc1Cl)(Nc1ccc(C)c(C)c1)C(F)(F)F (stereo not drawn)	none
CCC(Cc1ccccc1)NC(=O)Cn1cccc1C(=O)c1ccccc1 (stereo not drawn)	RXFP1 antagonist -114, GLP1R cytotox inconclusive (no result: NPSR antag)
CC(=O)c1cccc(NC(=O)CSc2ncc(C(=O)Nc3ccccc3)c(=O)n2C)c1	none (no result: NPSR antag)
CCCCCCOC(=O)C(C#N)c1nc2ccccc2nc1N1CCCCC1 (stereo not drawn)	NPSR antag 10µM
CCn1cc(C(=O)NCc2ccc(C)cc2)c(=O)c2cc(S(=O)(=O)N(C)C3CCCCC3)ccc21	none (no result: RXFP1 antagonist, NPSR antag, TSHR antagonist)
COc1cc2nc(SCC(=O)Nc3cccc(C)c3)n3nc(CCn4c(C)nc5ccccc54)nc3c2cc1OC	RXFP1 ag 18µM (no result: NPSR antag, TSHR antagonist)
CC1CCCN(CCCNC(=O)C2CCN(S(=O)(=O)N3CCC4(CC3)OCCO4)CC2)C1 (stereo not drawn)	none (no result: NPSR antag)
CCCc1ccc(-c2cc(NC(=O)CSc3n[nH]c(N)n3)n(-c3ccccc3)n2)cc1	NPSR antag inconclusive, PTHR1 ag 16µM
COc1cc([N+](=O)[O-])c2ncsc2c1	none
CC1(C)CC(=O)C(N=Nc2cc(Cl)c(Cl)c(Cl)c2)=C(O)C1	none
O=c1cc(N2CCN(c3ccc(F)cc3)CC2)[nH]c(=O)n1-c1cccc(Br)c1	none (no result: NPSR antag, TSHR antagonist)
O=C(NCc1n[nH]c(=S)n1-c1cccc(Cl)c1)c1ccc(S(=O)(=O)N2CCCC2)cc1	none
Cc1ccc(O)c(N=NC2=C(O)CC(C)(C)CC2=O)c1	GLP1R cytotox 13µM
CCc1cc(-c2cnnn2Cc2ccccc2)ccc1-c1cn(CC(C)C)nn1	none (no result: NPSR antag, TSHR antagonist, RXFP1 ag)
